The source of these data is ChEMBL document CHEMBL2218924, “A broad activity screen in support of a chemogenomic map for kinase signalling research and drug discovery” (Biochem J, 2013).

Structures are written as SMILES.

The target of assay [1] is T1, Activin receptor type-1B (Homo sapiens) (UniProt P36896).
T1 sequence (whole entry): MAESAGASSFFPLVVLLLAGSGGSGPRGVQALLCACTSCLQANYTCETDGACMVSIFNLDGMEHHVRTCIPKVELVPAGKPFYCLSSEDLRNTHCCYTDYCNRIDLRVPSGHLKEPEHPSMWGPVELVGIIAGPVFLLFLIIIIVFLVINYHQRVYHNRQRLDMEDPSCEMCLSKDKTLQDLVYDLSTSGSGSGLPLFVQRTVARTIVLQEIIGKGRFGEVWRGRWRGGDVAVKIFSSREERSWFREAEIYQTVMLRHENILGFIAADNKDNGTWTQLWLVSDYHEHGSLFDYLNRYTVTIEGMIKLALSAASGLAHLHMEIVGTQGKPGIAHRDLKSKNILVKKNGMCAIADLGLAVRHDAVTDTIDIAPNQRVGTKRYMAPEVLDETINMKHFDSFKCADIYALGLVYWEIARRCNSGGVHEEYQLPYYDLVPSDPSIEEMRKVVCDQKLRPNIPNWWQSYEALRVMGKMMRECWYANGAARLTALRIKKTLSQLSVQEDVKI
Conditions: at 1 µM.

Assay [2] deals with T1, Activin receptor type-1B (Homo sapiens). As to conditions: at 10 µM.
The target of assay [3] is T2, NUAK family SNF1-like kinase 1 (Homo sapiens) (UniProt O60285).
T2 sequence (whole entry): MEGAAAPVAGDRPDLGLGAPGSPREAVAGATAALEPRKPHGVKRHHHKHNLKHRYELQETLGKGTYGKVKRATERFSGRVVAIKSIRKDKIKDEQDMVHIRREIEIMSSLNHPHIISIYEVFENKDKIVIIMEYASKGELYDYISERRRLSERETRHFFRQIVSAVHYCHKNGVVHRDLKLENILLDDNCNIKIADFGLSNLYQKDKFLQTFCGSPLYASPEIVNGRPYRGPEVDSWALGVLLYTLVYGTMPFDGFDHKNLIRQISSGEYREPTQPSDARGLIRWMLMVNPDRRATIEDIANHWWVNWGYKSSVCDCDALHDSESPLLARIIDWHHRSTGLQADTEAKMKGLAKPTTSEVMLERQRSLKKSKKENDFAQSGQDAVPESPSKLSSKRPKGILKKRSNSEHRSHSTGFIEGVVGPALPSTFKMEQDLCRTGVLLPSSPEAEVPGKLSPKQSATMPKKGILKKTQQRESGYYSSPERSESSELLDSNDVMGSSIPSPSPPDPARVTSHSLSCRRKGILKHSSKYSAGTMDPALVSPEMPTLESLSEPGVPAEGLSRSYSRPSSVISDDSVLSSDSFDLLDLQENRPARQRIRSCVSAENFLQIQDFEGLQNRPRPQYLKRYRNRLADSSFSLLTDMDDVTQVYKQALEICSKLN
As to conditions: at 1 µM.

For assay [4], the target named is T2, NUAK family SNF1-like kinase 1 (Homo sapiens). Conditions: at 10 µM.
In assay [5] the target is T3, AMP-activated protein kinase (AMPK) alpha-1/beta-1/gamma-1 (Homo sapiens) (UniProt P54619+Q9Y478+Q13131). As to conditions: at 10 µM.
In assay [6] the target is T4, AMP-activated protein kinase, AMPK (Homo sapiens) (UniProt P54646+O43741+P54619+Q9UGJ0+Q9Y478+Q13131+Q9UGI9). As to conditions: at 10 µM.
Assay [7] has as its target T4, AMP-activated protein kinase, AMPK (Homo sapiens). Conditions: at 1 µM.
For assay [8], the target named is ALK tyrosine kinase receptor (Homo sapiens) (UniProt Q9UM73). As to conditions: at 10 µM.
Assay [9] concerns the target T5, Mitogen-activated protein kinase kinase kinase 5 (Homo sapiens) (UniProt Q99683).
T5 sequence (whole entry): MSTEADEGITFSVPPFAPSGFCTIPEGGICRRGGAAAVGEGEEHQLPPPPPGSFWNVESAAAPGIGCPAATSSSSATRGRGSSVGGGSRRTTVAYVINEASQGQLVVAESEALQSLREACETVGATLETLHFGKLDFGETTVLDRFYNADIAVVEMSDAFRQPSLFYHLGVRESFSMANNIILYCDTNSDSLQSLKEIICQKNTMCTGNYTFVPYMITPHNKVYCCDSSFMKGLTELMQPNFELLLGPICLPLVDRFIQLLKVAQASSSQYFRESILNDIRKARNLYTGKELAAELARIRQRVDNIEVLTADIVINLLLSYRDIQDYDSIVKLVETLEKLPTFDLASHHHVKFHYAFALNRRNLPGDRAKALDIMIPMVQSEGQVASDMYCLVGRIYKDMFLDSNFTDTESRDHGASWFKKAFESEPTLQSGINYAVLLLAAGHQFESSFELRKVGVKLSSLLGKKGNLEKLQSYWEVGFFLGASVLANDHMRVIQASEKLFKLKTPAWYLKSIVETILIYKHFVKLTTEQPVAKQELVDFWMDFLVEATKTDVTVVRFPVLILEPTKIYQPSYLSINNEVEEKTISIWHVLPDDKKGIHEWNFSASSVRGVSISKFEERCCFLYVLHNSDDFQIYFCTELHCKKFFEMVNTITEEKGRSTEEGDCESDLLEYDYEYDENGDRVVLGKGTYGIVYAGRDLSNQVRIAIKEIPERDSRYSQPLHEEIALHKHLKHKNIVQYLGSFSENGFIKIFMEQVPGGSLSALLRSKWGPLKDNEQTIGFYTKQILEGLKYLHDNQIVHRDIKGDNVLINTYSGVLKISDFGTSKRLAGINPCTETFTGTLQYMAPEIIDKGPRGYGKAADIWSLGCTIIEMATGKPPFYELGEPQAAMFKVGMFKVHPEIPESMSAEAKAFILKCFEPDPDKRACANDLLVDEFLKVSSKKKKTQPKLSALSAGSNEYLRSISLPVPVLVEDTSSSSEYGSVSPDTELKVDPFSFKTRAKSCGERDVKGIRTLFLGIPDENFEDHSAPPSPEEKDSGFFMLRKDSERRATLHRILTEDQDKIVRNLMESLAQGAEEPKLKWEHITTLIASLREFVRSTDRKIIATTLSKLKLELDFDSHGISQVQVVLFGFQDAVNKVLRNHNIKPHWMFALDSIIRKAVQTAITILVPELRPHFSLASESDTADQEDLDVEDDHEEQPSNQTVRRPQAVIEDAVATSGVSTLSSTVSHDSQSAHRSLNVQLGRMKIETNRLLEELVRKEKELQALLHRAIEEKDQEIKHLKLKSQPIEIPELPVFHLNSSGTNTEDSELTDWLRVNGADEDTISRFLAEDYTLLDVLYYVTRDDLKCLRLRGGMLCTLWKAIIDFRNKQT
As to conditions: at 1 µM.

For assay [10], the target named is T3, AMP-activated protein kinase (AMPK) alpha-1/beta-1/gamma-1 (Homo sapiens). Conditions: at 1 µM.

Chain of ALK tyrosine kinase receptor (Homo sapiens) (Q9UM73 19-1620 limits assumed): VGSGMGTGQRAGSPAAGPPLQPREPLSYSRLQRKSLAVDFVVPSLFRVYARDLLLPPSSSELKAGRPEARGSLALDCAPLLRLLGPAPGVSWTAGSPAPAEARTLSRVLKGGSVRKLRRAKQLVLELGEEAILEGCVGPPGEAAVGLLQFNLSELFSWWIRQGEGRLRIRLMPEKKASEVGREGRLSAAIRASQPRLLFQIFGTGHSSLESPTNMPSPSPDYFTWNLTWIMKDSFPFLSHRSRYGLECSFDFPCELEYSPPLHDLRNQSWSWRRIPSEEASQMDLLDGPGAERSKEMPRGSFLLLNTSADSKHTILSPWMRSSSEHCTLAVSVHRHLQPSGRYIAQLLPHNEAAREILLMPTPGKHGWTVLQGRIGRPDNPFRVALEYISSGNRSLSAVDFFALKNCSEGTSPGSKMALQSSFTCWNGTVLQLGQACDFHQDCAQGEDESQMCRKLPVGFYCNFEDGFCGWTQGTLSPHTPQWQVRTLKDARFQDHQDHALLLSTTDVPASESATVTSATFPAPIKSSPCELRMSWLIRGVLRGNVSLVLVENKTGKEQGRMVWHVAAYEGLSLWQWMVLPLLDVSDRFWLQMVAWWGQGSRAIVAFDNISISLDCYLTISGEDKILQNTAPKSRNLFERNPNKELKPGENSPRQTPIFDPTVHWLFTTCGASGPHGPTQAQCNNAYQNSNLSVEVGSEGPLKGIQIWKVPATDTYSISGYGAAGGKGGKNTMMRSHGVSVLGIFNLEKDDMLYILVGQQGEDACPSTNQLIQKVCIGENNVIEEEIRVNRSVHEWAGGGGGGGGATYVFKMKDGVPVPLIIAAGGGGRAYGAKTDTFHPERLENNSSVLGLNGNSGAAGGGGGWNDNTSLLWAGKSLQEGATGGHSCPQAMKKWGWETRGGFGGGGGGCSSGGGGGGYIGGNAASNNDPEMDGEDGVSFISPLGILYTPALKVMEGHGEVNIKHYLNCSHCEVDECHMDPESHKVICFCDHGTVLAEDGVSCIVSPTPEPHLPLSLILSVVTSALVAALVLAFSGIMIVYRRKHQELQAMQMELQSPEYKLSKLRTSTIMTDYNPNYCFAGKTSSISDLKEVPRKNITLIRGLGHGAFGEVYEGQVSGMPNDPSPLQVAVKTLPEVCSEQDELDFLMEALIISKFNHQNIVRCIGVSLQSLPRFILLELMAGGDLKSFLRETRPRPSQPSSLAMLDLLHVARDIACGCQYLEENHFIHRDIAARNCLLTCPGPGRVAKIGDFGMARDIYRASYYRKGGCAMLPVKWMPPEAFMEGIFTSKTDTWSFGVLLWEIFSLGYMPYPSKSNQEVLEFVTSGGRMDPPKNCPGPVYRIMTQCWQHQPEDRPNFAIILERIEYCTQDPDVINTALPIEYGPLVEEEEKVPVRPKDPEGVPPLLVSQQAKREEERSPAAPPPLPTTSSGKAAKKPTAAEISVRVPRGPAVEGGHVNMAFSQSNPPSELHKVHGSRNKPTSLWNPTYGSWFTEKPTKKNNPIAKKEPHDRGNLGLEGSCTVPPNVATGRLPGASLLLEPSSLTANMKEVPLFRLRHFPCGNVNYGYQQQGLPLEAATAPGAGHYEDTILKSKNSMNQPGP
T3 sequence (P54619 whole entry): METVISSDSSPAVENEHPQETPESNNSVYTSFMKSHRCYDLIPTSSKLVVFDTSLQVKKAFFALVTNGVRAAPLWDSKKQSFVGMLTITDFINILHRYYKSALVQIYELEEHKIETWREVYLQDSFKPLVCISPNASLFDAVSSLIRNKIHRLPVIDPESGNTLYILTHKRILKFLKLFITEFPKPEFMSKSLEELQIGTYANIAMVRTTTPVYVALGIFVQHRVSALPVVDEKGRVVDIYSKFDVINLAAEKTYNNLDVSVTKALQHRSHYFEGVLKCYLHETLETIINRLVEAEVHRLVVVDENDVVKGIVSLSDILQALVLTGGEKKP
T3 sequence (Q13131 whole entry partner): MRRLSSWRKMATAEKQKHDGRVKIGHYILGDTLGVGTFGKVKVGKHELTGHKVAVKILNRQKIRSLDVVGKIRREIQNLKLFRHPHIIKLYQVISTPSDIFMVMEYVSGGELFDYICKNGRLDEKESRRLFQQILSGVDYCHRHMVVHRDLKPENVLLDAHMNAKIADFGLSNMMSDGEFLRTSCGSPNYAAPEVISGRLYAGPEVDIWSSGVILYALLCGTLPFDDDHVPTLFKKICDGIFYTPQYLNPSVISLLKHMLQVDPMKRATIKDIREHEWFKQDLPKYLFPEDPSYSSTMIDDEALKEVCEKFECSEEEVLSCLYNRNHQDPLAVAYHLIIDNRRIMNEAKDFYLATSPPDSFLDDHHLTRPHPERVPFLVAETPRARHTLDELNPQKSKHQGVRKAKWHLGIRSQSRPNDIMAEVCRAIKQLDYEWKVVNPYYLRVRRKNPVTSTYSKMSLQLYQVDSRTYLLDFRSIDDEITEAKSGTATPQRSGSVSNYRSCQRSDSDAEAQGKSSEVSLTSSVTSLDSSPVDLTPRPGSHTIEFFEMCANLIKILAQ
T3 sequence (Q9Y478 2-270 partner limits assumed): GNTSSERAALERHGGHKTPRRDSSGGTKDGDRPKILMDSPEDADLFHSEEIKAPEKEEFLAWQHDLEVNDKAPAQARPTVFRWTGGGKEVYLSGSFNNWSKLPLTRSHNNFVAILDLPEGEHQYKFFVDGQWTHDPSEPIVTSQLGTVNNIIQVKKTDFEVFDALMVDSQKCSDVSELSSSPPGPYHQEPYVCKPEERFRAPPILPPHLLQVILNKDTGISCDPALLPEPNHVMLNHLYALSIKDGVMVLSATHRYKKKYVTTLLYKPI

As to `Oc1cccc(-c2nc(N3CCOCC3)c3oc4ncccc4c3n2)c1`, the residual activity was determined as 148% in assay [1], 92% in assay [2], 98% in assay [3] and 99% in assay [4].

`O=C(Nc1ccc(Cl)cc1)c1ccccc1NCc1ccncc1`: the residual activity in [1] was determined as 130%; in assay [2], 72%; in assay [5], 78%; in [6], 72%.

As for `CC(C)[C@H](CO)Nc1nc(Nc2cc(N)cc(Cl)c2)c2ncn(C(C)C)c2n1`, the residual activity in assay [1] is 122%; in assay [2], 117%; in assay [7], 87%; in assay [6], 50%; in assay [3], 44%; in assay [4], 13%.

Take `O=C(Nc1nc2ccccc2n1CCN1CCOCC1)c1cccc([N+](=O)[O-])c1`: the residual activity in assay [8] came to 75%; in assay [7], 79%; in assay [6], 83%; in [4], 66%; in assay [9], 113%.

As to `Cc1cc(C)c(/C=C2\C(=O)Nc3ccccc32)[nH]1`, the residual activity in [8] turned out to be 13%; in assay [10], 55%; in assay [5], 29%; in [3] it was 35%; in assay [4], 19%.

With `CCN1/C(=C/C(C)=O)Sc2ccc(OC)cc21`, the residual activity in assay [1] amounted to 122%; in assay [10], 79%; in assay [5] it was 54%.

In the case of `Nc1ncnc2c1cnn2-c1ccccc1`, the residual activity in [10] worked out at 96%; in [5], 90%; in [6], 83%; in [3], 99%; in assay [4] it was 87%; in assay [9], 100%.

As for `N#C/C(=C\c1ccc(O)c(O)c1)C(=O)NCc1ccccc1`, the residual activity in assay [10] was 87%; in assay [5], 53%; in assay [7] it was 124%; in assay [6] it was 70%; in assay [3] it was 100%; in [4], 100%.

As to `CC(C)c1nn(-c2c(Cl)cccc2Cl)c2nc(Cc3ccc(OCCO)cc3)[nH]c(=O)c12`, the residual activity was 42% in assay [8]; 93% in assay [10]; 71% in assay [5]; 87% in assay [7]; 74% in [6]; 96% in assay [3]. Further, the residual activity in assay [4] is 72%; in assay [9] it was 95%.

`Nc1n[nH]c2nc3ccccc3nc12`: the residual activity in [8] came to 51%; in assay [10], 86%; in assay [5], 83%; in [7], 88%; in assay [6], 86%; in assay [3], 87%. Besides, the residual activity in [4] is 40%.

For the molecule `O=C1Nc2ccccc2/C1=C\c1c(Cl)[nH]c2ccccc12`, the residual activity was 49% in [8], 58% in assay [6] and 46% in [4].

With `O=c1cc(N2CCOCC2)oc2c1ccc1ccccc12`, the residual activity amounted to 104% in assay [2]; 110% in assay [10]; 94% in assay [5]; 105% in [7]; 90% in [6]; 101% in assay [3]. The results for the residual activity in [4] and in assay [9] were 85% and 88%, respectively.

`COc1ccc(Cl)cc1NC(=O)Nc1cc(C)nc2ccccc12`: the residual activity in [8] turned out to be 58%; in assay [10], 88%; in [5], 78%; in [6], 91%; in assay [3], 94%; in [4], 92%.

For `CC(C)(C)c1nc2c3ccc(F)cc3c3c(=O)[nH]ccc3c2[nH]1`, the residual activity came to 11% in assay [8]; 33% in assay [10]; 31% in assay [5]; 20% in [7]; 23% in [6]; 8% in [3]. In addition, the residual activity in [4] was 9%; in assay [9], 81%.

On to `NC(=O)Nc1sc(-c2ccc(F)cc2)cc1C(N)=O`, for which the residual activity worked out at 31% in assay [8]; 69% in assay [10]; 27% in assay [5]; 66% in assay [7]; 25% in assay [6].

For `N#C/C(=C1/Nc2ccccc2S1)c1ccnc(NCCc2cccnc2)n1`, the residual activity is 18% in [8]; 70% in assay [5]; 99% in [7]; 67% in assay [6]; 97% in assay [3]; 82% in assay [4]. For the same molecule, the residual activity in assay [9] was 78%.

Consider `O=C1Nc2ccc(Cl)cc2/C1=C/c1cc(Cl)c(O)c(Cl)c1`, for which the residual activity stood at 19% in assay [8]; 79% in assay [10]; 40% in assay [5]; 77% in assay [7]; 40% in assay [6]; 69% in assay [3]. Further, the residual activity in assay [4] came out at 50%; in assay [9], 93%.

Turning to `NC(=O)c1cccc(-c2cc(Nc3ccc(OC(F)(F)F)cc3)ncn2)c1`, the residual activity in [10] turned out to be 99%; in assay [5] it was 93%; in [6] it was 83%; in [4], 90%; in assay [9], 90%.
